# Test results: PubChem BioAssay
# Activity calls are given as the source filed them.
# Assay: FRG1 expression reporter modulators in myotubes – cell-based, C2C12 myotubes, firefly/Renilla luciferase, luminescence, FRG1 inhibition for FSHD, primary screen (AID 1084)
# Conditions: FRG1 promoter luciferase, higher = more signal, called active from +8 up or from −8 down
row,Structure (SMILES),z-score
1,[N-]=[N+]=NCc1ccccc1C[C@]1(C(N)=O)N=C(c2ccc(OCCCO)cc2)O[C@H]1c1ccccc1,-3.9 (inactive)
2,C=CCNC(=O)[C@H]1[C@@H]2C(=O)O[C@@H](c3ccccc3)[C@@H](c3ccccc3)N2[C@@H](c2ccc(O)cc2)[C@]12C(=O)Nc1ccc(C#CC3(O)CCCCCC3)cc12,-0.246 (inactive)
3,NCCCCCNC(=O)[C@@H]1C[C@@H]2C(=O)NCC(=O)N2[C@@H]1c1cccc(OCCO)c1,0.0981 (inactive)

# Assay: small molecules captured by biotinylated probe aFST – biochemical, small-molecule microarray, fluorescence 635/667, stem cell growth factor project, primary screen (AID 1086);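 note: score merges 667 nm fluorescence with signal-to-noise of each printed compound spot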
# Conditions: higher = more signal
row,Structure (SMILES),composite z-score
1,COc1cc2c(cc1OC)CN(C(=O)[C@@H]1[C@H]3C(=O)O[C@H](c4ccccc4)[C@H](c4ccccc4)N3[C@H](c3ccc(OCCO)cc3)[C@@]13C(=O)Nc1ccc(C#CC4(O)CCCCCC4)cc13)CC2,0.528
2,C=C(/C(=C/C[C@H](OC(C)=O)c1cccc(OCCO)c1)c1cnc2ccccc2c1)C(C)C,-0.241
3,OCCCC1=CC(c2ccc(CN3CCCC3)cc2)N(Cc2sc3ccccc3c2Cl)CC1 (stereo not drawn),0.0562
4,CCOC(=O)C[C@H]1[C@H](OC(=O)c2ccccc2-c2ccccc2)[C@@H](NC(=O)C2CCCCC2)c2cc(OCCCO)ccc2N1C(=O)Cc1ccc(OC)cc1,0.169
5,CN1C(=O)C2C=CC(C(O)c3cccc4ccccc34)N(N3CCCCC3)C2C1=O (stereo not drawn),0.785
6,CC1=C([C@H](O)CCc2ccccc2)[C@H](CO)[C@@H]2C(=O)N(C)C(=O)[C@@H]2C1,0.0014
7,O=C1O[C@@H](c2ccccc2)[C@@H](c2ccccc2)N2[C@@H](c3ccc(OCCO)cc3)[C@]3(C(=O)Nc4ccccc43)[C@@H](C(=O)O)[C@H]12,0.0284
8,C=C(/C(=C/C[C@@H](OC(C)=O)c1cccc(OCCO)c1)c1cc(C(=O)OC)ccc1OC)C(C)C,0.313
9,CCOC(=O)C[C@H]1[C@H](OC(=O)c2cc3ccccc3oc2=O)[C@@H](NC(=O)c2ccc(-c3ccccc3)cc2)c2cc(OCCCO)ccc2N1C(=O)c1ccc2ccccc2n1,0.619
10,CC[C@H]1C2=C3C(CC[C@H]4C(OCc5ccc(F)cc5C(F)(F)F)OC[C@](C)([C@@H]34)N(C(=O)OC(C)(C)C)C2)C(COC)C1COC (stereo partly drawn),0.857
11,C=CCOC(=O)[C@H]1[C@@H]2C(=O)O[C@@H](c3ccccc3)[C@@H](c3ccccc3)N2[C@@H](c2ccc(OCCOC(=O)[C@H]3C[C@H]4C(=O)N[C@@H](CCCCNC(C)=O)C(=O)N4[C@H]3c3ccc(O)cc3)cc2)[C@]12C(=O)Nc1ccccc12,0.352
12,[N-]=[N+]=Nc1ccccc1[C@@H]1OC(c2ccc(OCCCO)cc2)=N[C@]1(Cc1ccccc1)C(=O)NCC(O)CO (stereo partly drawn),1.25
13,COc1ccc(C(O)C2C=CC3C(=O)N(c4ccccc4)C(=O)C3N2Nc2ccc([N+](=O)[O-])cc2)cc1 (stereo not drawn),1.18
14,O=C1OCC=C[C@H]2OC34C=CCN(Cn5nnc6ccccc65)C(=O)[C@H]3N(CCCO)C(=O)[C@@H]4[C@@H]12 (stereo partly drawn),-0.772
15,CCC[C@@H]1C[C@@]1(CCC)[C@@H](NC(=O)OCc1ccccc1)c1ccc(-c2ccccc2)cc1,-0.294
16,CC(C)(C)OC(=O)CC[C@@]1(C(=O)NCc2ccccc2)N=C(c2ccc(OCCCO)cc2)O[C@@H]1c1ccccc1N=[N+]=[N-],1.13
17,COCCCNC(=O)[C@]1(CCS(=O)(=O)c2ccccc2)N=C(c2ccc(OCCCO)cc2)O[C@@H]1c1ccccc1CN=[N+]=[N-],1.44
18,C=C(COC)/C(=C/C[C@H](OC(=O)c1ccncc1)c1ccccc1OCCO)c1cnc2ccccc2c1,1.07

row,Structure (SMILES),composite z-score
1,O=C(NCC(F)(F)F)[C@@H]1c2ccccc2C(=O)N(Cc2cc(F)cc(C(F)(F)F)c2)[C@H]1c1ccc(CO)cc1,-0.317
2,Cc1ccccc1C(O)C1C=CC2C(=O)N(C)C(=O)C2N1N(c1ccccc1)c1ccccc1 (stereo not drawn),0.606
3,COCCOC(=O)N1C(=O)[C@@]2(c3cc(C#CC4=CCCCC4)ccc31)[C@H](C(N)=O)[C@H]1C(=O)O[C@H](c3ccccc3)[C@H](c3ccccc3)N1[C@@H]2c1ccccc1OCCO,0.306
4,C[N+](C)(C)CCCCCCNC(=O)[C@H]1C[C@H]2C(=O)NCC(=O)N2[C@H]1c1ccc(O)cc1,0.358
5,O=C1OCC=C[C@H]2OC34C=CCN(Cc5ccccc5)C(=O)[C@H]3N(CCCCCCO)C(=O)[C@@H]4[C@@H]12 (stereo partly drawn),-0.474
6,COc1ccc(-c2nc(-c3ccccc3)c3c(c2C)CO[Si]3(C(C)C)C(C)C)cn1,-0.0377
7,COCCOC(=O)N1C(=O)[C@@]2(c3cc(C#CC4(O)CCCCCC4)ccc31)[C@H](c1ccc(O)cc1)N1[C@H](c3ccccc3)[C@H](c3ccccc3)OC(=O)[C@H]1[C@@H]2C(=O)NC[C@H](O)c1ccccc1,0.538
8,[N-]=[N+]=NCc1ccccc1C[C@@]1(C(=O)NCc2ccccc2)N=C(c2ccc(OCCCO)cc2)O[C@@H]1c1ccccc1N=[N+]=[N-],1.27
9,[N-]=[N+]=NCc1ccccc1C[C@@]1(C(=O)N2CCOCC2)N=C(c2ccc(OCCCO)cc2)O[C@@H]1c1ccccc1,0.705
10,COc1ccc(NC(=O)O[C@H]2[C@H](OC(=O)Nc3ccccc3)[C@H](OC(=O)Nc3ccccc3)[C@@H](OC)O[C@@H]2CO)cc1,0.803
11,COCCOC(=O)N1C(=O)[C@@]2(c3ccccc31)[C@H](C(=O)N1CCN(c3ncccn3)CC1)[C@H]1C(=O)O[C@H](c3ccccc3)[C@H](c3ccccc3)N1[C@@H]2c1ccc(O)cc1,-0.0574
12,CCCCO[C@H]1C[C@H]2C(I)=C[C@@H]1C(=O)[C@]21CO1,-0.323
13,COc1ccc(CN(C2=CC[C@@]3(C(N)=O)C(=O)C(Cl)=C(Cl)C(=O)[C@@]3(C#N)C2)S(=O)(=O)c2ccc(Br)cc2)cc1,0.343
14,CCCCN1CC=CC23O[C@@H]4/C=C\CCC(C)OC(=O)C4[C@H]2C(=O)N(C(CO)C(C)C)[C@@H]3C1=O (stereo partly drawn),-0.19
15,[N-]=[N+]=NCc1ccccc1C[C@]1(C(N)=O)N=C(c2ccc(OCCCO)cc2)O[C@H]1c1ccccc1,1.56
16,C=CCNC(=O)[C@H]1[C@@H]2C(=O)O[C@@H](c3ccccc3)[C@@H](c3ccccc3)N2[C@@H](c2ccc(O)cc2)[C@]12C(=O)Nc1ccc(C#CC3(O)CCCCCC3)cc12,0.168
17,NCCCCCNC(=O)[C@@H]1C[C@@H]2C(=O)NCC(=O)N2[C@@H]1c1cccc(OCCO)c1,0.417
